# Results taken from ChEMBL document CHEMBL3988442, “University of Dundee, Small-Polar-MMV Screening Library” (2021).
# Target: T1, Aspartate--tRNA(Asp/Asn) ligase (Mycobacterium tuberculosis (strain ATCC 25618 / H37Rv)) (UniProt P9WFW3)
# T1 sequence (whole entry): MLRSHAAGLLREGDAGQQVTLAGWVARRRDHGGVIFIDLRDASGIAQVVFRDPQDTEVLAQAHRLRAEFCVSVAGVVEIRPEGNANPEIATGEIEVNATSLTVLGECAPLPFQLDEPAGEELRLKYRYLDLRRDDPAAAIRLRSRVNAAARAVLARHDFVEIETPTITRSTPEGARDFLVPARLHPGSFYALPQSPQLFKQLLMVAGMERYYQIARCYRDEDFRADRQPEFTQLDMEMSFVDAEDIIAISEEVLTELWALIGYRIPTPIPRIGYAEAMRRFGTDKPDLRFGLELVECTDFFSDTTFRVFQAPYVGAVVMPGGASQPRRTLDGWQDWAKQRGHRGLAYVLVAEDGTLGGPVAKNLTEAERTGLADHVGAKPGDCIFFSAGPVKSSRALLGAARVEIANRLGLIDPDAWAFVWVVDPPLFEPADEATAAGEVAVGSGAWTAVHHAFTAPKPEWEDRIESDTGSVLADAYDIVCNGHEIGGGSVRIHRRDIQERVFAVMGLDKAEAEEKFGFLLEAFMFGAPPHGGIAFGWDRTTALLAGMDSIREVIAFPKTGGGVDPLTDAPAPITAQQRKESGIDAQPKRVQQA
# Experiment: Assay for Asp RNA synthetase-1 from Mycobacterium tuberculosis
# Format: functional
# Parameters: scale not given: in the data most compounds retested in dose-response had high values
# Details: 30 µM
row,SMILES,Percent Effect
1,O=C(NCc1ccccc1CN1CCC(O)CC1)Nc1cccnc1,1.28%
2,O=C(c1cccnc1)N1C[C@@H]2CC[C@H](C1)N(Cc1cc(F)ccc1F)C2,5.92%
3,COc1cccc(CN(C)C(=O)Nc2ccc3c(c2)OCCO3)c1,16.5%
4,CCS(=O)(=O)N1CCC[C@]2(C(=O)N(C)C)CN(c3ncccn3)C[C@@H]2C1,2.53%
5,CC(=O)Nc1nc(CN2CCCCC2Cn2cccn2)cs1 (stereo not given),8.39%
6,O=C1CC[C@H]2[C@H](CCN2C(=O)C2CCCO2)N1Cc1ccncc1 (stereo not given in full),3.48%
7,Cn1ccc(C(=O)N2CCC(Cc3cccc4cccnc34)C2)n1 (stereo not given),-7.19%
8,O=C([C@H]1COC[C@H]2CN(C3CCCC3)C[C@H]21)N1CCCCO1,5.94%
9,COc1ccc(F)cc1C(C)NC(=O)c1nnc(C)s1 (stereo not given),1.79%
10,Cn1cc(C[C@H]2[C@H](O)CCN2CC2CC2)cn1,-0.168%
11,COCc1ncn2c1CN(C(=O)C1CC=CC1)CC2,1.48%
12,NCc1cnn(-c2ccccc2C(=O)NCCCn2ccnc2)c1,0.581%
13,Cc1nccn1-c1cccc(C2CCCN2S(=O)(=O)N(C)C)n1 (stereo not given),1.37%
14,CCn1nccc1CNC(=O)C(C)n1cc2c(n1)c(C)nn2C (stereo not given),-5.02%
15,CC(=O)N1CCN(c2cc(C3CN(C)CCO3)nc(C)n2)CC1 (stereo not given),0.67%
16,NC(=O)CN1CCC(C(=O)N2CCCC(OCc3cccnc3)C2)CC1 (stereo not given),-13.4%
17,FC(F)(F)COCCN1CCN(c2ccc3nncn3n2)CC1,0.546%
18,O=C(NCCCOCC1CCCO1)c1cccnc1N1CCCC1 (stereo not given),-1.51%
19,CC(C)c1nccn1-c1cccc(C2CCN(C)CC2)n1,-1.47%
20,COc1cccc(S(=O)(=O)N2CCC(O)(CN(C)C)C2)c1 (stereo not given),-0.221%

row,SMILES,Percent Effect
1,CC(C)N1CCO[C@H]2CN(C(=O)c3ccc(N(C)C)cc3)C[C@H]21,2.49%
2,COc1nccc(N2CCN(Cc3ccc(C)cc3)C(=O)C2)c1C#N,3.98%
3,NC(=O)c1cc(C2CCCN(C(=O)CCc3cscn3)C2)n[nH]1 (stereo not given),-4.07%
4,Cn1cnnc1C1CCCN(C(=O)NCCNc2ccccn2)C1 (stereo not given),-6.46%
5,O=C(c1ccccc1-n1cccn1)N1CCCN(c2cccnn2)CC1,0.98%
6,Cc1noc(C(C)C)c1C(=O)NCc1cccc(N(C)C)c1,-3.25%
7,CCc1cccc(NS(=O)(=O)c2cc3c(c(C(=O)O)c2)OCCO3)c1,-2.26%
8,c1coc(CN2C[C@H](OCC3CCOCC3)[C@H]3COC[C@H]32)c1,1.73%
9,COC(=O)C(NC(=O)c1ccco1)c1cc(F)ccc1F (stereo not given),-3.92%
10,CCc1nc(CN(C)C2CCN(Cc3cnc(C)cn3)C2)no1 (stereo not given),1.14%
11,CCN1CCC(CNCc2cc(OC)ccc2OC)C1 (stereo not given),-3.93%
12,Cc1nc(C)c(C(=O)N2CCC(Nc3cccnc3)CC2)s1,16.8%
13,Cc1ccccc1[C@@H]1CN(C(=O)c2ccc3[nH]nnc3c2)C[C@H]1C(=O)O,2.17%
14,CCn1c(CN(C)C)nnc1C1CCN(c2ccnc(C)c2)CC1,4.18%
15,N#Cc1ccccc1OCCN1CCC(N2CCNC2=O)CC1,-0.816%
16,COC(=O)CC(c1ccc(OC)c(OC)c1)c1oc(C)cc(=O)c1O (stereo not given),-0.938%
17,Cc1cccc(-c2noc(CN3CC(n4cc(C)cn4)C3)n2)c1,-0.577%
18,CC(NC(=O)N1CCN(c2ccccc2)CC1)c1nncn1C (stereo not given),1.07%
19,Cc1ncc(CNC(=O)c2nn(C)c3c2CS(=O)(=O)CC3)s1,-7.14%
20,CN(C)C(=O)c1nc2c(s1)CCN(C(=O)c1ccc(Cl)cc1)CC2,2.36%
